According to ChEMBL document CHEMBL2218924, “A broad activity screen in support of a chemogenomic map for kinase signalling research and drug discovery” (Biochem J, 2013):

Legend:
[1] = biological target: T1, Ephrin type-A receptor 3 (Homo sapiens) (UniProt P29320); conditions: at 10 µM
T1 sequence (whole entry): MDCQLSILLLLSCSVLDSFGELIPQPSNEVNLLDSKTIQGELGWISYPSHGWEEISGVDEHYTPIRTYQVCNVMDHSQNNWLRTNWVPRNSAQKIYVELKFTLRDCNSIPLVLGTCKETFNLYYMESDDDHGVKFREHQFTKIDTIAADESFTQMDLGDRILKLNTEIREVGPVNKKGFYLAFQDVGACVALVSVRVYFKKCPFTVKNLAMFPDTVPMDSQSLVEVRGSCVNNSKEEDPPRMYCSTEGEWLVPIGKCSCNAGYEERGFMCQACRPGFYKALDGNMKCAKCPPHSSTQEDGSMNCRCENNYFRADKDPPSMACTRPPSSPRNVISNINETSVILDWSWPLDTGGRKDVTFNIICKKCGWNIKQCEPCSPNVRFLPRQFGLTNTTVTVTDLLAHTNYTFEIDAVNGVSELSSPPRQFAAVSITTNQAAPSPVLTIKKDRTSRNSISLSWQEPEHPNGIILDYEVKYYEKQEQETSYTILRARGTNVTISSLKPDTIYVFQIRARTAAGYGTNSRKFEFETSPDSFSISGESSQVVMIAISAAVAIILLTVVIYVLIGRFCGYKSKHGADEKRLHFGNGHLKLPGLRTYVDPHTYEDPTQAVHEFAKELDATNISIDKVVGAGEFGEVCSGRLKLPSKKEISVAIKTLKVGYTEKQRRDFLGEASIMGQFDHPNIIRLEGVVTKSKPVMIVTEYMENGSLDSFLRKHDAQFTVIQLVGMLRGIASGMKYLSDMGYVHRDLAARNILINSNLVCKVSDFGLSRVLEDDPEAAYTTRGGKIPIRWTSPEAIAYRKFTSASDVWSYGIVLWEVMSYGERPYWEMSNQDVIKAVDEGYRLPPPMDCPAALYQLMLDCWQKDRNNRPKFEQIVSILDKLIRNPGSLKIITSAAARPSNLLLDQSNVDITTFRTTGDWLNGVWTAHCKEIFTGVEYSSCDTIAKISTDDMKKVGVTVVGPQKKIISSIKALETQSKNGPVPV

[2] = biological target: Ephrin type-A receptor 4 (Homo sapiens) (UniProt P54764); conditions: at 1 µM
Sequence of Ephrin type-A receptor 4 (Homo sapiens) (P54764 whole entry): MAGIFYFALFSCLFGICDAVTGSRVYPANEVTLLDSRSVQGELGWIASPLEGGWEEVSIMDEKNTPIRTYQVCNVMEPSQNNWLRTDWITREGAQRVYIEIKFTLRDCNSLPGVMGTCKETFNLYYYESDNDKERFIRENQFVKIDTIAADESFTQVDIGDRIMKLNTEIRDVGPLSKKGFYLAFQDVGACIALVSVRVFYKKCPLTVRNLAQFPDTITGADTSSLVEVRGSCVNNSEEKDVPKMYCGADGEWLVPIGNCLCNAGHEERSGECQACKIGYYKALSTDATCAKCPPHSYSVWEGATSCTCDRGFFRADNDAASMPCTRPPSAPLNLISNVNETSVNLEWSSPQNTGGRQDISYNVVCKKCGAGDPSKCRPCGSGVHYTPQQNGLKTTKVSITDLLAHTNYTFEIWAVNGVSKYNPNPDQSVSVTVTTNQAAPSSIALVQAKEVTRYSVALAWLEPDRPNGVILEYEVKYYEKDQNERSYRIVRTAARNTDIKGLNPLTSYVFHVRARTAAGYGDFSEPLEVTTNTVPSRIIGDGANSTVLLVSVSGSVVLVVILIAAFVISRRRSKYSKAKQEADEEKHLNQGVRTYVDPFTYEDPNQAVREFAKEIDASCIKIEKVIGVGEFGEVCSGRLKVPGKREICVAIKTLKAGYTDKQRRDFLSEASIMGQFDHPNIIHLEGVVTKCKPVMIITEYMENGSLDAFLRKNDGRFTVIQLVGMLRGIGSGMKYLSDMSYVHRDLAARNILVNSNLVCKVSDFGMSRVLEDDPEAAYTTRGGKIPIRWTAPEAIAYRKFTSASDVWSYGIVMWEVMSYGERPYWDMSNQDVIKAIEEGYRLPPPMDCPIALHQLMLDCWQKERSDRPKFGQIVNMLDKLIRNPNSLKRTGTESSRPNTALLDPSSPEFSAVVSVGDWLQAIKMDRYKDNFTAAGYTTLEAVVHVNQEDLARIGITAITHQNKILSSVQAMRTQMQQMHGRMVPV

[3] = biological target: Ephrin type-A receptor 4 (Homo sapiens) (UniProt P54764); conditions: at 10 µM
[4] = biological target: Ephrin type-A receptor 5 (Homo sapiens) (UniProt P54756); conditions: at 1 µM
Sequence of Ephrin type-A receptor 5 (Homo sapiens) (P54756 whole entry): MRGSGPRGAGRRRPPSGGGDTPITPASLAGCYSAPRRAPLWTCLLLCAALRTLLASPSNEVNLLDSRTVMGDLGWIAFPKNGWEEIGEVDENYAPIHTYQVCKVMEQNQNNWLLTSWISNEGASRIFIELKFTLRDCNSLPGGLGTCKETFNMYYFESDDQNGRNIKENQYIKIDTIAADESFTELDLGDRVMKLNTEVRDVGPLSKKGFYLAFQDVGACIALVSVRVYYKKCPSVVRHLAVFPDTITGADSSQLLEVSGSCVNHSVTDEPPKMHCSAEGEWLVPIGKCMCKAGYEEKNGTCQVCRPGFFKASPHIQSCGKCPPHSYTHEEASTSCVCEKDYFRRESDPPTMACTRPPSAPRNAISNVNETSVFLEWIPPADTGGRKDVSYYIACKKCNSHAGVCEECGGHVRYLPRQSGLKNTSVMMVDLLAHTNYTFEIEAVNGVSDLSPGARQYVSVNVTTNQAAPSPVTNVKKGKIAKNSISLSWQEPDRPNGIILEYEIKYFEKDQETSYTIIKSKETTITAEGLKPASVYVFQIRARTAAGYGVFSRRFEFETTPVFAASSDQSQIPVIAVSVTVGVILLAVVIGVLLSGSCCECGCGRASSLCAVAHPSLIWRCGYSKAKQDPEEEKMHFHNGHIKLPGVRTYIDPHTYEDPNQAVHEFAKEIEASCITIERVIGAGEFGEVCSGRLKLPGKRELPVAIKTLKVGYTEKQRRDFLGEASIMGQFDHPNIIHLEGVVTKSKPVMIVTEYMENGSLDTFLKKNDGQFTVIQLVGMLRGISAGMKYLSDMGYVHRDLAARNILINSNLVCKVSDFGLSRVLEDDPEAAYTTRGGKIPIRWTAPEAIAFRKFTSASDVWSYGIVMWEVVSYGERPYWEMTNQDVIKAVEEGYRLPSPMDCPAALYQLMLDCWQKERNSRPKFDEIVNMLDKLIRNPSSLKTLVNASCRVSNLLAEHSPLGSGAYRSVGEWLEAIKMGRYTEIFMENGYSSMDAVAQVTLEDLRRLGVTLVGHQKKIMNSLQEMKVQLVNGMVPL

[5] = biological target: Ephrin type-A receptor 5 (Homo sapiens) (UniProt P54756); conditions: at 10 µM
[6] = biological target: Ephrin type-A receptor 7 (Homo sapiens) (UniProt Q15375); conditions: at 1 µM
Sequence of Ephrin type-A receptor 7 (Homo sapiens) (Q15375 28-998 limits assumed): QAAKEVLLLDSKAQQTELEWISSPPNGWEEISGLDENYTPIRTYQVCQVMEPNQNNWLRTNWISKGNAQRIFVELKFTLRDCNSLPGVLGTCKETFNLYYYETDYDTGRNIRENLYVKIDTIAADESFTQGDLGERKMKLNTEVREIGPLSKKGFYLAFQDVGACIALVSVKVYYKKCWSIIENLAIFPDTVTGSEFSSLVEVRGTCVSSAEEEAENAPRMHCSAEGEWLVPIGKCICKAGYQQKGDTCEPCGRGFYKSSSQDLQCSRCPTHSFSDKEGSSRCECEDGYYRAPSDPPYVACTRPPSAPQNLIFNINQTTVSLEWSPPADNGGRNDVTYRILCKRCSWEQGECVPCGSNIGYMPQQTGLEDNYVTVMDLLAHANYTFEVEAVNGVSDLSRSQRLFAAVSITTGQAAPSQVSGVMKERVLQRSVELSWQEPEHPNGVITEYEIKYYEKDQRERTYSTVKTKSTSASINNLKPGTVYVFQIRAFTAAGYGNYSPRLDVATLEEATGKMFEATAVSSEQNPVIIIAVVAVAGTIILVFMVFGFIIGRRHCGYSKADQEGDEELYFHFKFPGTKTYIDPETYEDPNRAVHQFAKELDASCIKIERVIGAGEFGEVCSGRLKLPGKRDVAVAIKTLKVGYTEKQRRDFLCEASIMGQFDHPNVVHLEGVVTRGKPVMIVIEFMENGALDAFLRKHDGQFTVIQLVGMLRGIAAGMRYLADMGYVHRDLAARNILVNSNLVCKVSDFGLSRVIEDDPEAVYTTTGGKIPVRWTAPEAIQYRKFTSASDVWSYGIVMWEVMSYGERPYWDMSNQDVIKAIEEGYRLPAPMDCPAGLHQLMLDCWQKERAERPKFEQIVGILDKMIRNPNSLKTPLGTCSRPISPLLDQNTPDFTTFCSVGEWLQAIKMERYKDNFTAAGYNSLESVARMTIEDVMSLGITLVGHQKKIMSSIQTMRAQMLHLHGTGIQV

[7] = biological target: Ephrin type-A receptor 7 (Homo sapiens) (UniProt Q15375); conditions: at 10 µM
[8] = biological target: T2, Ephrin type-A receptor 8 (Homo sapiens) (UniProt P29322); conditions: at 1 µM
T2 sequence (whole entry): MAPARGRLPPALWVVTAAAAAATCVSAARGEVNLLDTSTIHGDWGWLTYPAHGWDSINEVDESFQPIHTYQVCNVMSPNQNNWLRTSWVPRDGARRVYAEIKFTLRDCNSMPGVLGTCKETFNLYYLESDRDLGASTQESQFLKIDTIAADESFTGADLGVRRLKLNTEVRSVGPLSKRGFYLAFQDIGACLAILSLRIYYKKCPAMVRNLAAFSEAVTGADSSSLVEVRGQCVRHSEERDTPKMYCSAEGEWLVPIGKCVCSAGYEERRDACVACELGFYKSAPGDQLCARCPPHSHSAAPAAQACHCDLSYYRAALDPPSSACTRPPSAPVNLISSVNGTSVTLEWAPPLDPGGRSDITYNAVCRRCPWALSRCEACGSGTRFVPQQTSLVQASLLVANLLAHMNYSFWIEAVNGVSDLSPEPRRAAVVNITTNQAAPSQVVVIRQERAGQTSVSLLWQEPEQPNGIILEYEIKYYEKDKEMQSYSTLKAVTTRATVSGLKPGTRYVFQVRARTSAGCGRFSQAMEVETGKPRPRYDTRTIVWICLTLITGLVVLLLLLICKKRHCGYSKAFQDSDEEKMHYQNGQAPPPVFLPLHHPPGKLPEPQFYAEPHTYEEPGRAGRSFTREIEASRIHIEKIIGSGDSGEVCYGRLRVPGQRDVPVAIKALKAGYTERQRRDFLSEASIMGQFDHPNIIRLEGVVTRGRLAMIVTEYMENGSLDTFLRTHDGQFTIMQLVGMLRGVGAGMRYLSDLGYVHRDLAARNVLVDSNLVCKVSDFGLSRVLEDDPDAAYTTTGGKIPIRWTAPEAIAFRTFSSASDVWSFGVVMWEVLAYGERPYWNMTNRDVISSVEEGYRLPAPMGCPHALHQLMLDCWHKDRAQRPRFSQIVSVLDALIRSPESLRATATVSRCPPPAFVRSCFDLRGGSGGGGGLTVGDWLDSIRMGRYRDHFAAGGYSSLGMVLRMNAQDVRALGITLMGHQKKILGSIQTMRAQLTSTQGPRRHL

[9] = biological target: T2, Ephrin type-A receptor 8 (Homo sapiens); conditions: at 10 µM
[10] = biological target: T3, Ephrin type-B receptor 1 (Homo sapiens) (UniProt P54762); conditions: at 1 µM
T3 sequence (whole entry): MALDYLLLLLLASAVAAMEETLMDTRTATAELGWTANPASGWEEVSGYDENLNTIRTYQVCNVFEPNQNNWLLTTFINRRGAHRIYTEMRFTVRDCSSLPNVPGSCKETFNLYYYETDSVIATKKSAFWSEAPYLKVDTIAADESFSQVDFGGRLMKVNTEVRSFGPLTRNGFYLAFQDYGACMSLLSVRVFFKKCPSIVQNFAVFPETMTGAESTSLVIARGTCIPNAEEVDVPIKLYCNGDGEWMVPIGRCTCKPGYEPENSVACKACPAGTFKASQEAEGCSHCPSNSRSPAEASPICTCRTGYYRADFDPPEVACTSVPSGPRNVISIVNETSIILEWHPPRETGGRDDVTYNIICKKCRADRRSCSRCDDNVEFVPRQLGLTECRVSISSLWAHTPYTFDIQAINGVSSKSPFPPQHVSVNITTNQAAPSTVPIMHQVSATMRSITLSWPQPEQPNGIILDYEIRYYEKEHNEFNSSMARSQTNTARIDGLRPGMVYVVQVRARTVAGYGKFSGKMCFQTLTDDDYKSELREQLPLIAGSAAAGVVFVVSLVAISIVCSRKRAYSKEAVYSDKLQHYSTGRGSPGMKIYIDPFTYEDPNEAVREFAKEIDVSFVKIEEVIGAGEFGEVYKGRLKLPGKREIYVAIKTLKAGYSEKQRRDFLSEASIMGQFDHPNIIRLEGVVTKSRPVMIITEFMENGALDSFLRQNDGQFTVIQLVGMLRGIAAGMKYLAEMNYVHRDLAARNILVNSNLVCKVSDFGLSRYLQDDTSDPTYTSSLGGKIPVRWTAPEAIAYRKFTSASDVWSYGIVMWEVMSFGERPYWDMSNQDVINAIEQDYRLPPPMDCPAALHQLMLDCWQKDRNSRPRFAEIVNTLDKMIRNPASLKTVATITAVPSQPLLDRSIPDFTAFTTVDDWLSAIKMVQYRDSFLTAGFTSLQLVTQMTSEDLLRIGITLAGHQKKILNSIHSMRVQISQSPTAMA

## CCN(CC)CCCCN1c2ccccc2Oc2ccc(Cl)cc21
[1]
  residual activity: 97%
[2]
  residual activity: 116%
[3]
  residual activity: 100%
[4]
  residual activity: 108%
[5]
  residual activity: 113%
[6]
  residual activity: 105%
[7]
  residual activity: 103%
[8]
  residual activity: 98%
[9]
  residual activity: 114%
[10]
  residual activity: 100%
